Experimental findings from article PMC12864922, “TDP-43 directly inhibits mRNA accumulation in neurites through modulation of mRNA stability” are described below.

B1: ENSMUSG00000031028.648|Tub (ssRNA)
RNA: GGGAGUUCUACAGUCCGACGAUCGCUUCGAUAUCCGCAUGCUACCAGGUAGAGCAGAUGAGGCUGAAAUGUAGAGUGUUCUAUAGAGCAUCUCAGUAGCAUAGAAGGAGAAGCCCAGCUCCAACCUCCUGGACCCCAUACUGGUGACCAGCUUGGUGAGGACAGGCAAAAUUUCUCUAGCUGAGAGCACACUUAGCCAGUUUUCACGCCUAGAACAUAUAUGUCGAUUUGCACAUGAUUGUCUUUUCCUAUUUUGGAGUGGUCAGACAUUUUAUUUUUGUUCAAAAUUAUCUGGAGUUUUAGACUCUUGCGGUCGCACUAGUGUGGAAUUCUCGGGUGUCAAGG
B2: ENSMUSG00000032194.138|Kank2 (ssRNA)
RNA: GGGAGUUCUACAGUCCGACGAUCGCUUCGAUAUCCGCAUGCUAUGACUUGGAAAUGACCAACUUACAAGAAGUUAUGCUGACCUCCCUGUUCCCCACGGGGAGUGCUUGGCAGAGGAGACUACUUCUAGAAAUACUUUCAGACCUACAGACAAAAAAGAAAAAAGGCCAUUCCGGAGUGACUCCCAGCAUCACAGCCCAGAACCUCCUCCUCAAAGGAGAGUAAACAGAGACUGUGAUACUGACCAAGUACAGGCGCUCGCUAUGAAGCCCAUAUGUUCCUGAUUAAGAGCUGGCUGGCCUCACUCUUGCGGUCGCACUAGUGUGGAAUUCUCGGGUGUCAAGG
B3: ENSMUSG00000061578.1543|Ksr2 (ssRNA)
RNA: GGGAGUUCUACAGUCCGACGAUCGCUUCGAUAUCCGCAUGCUACACUAUGUAUAUUUGUAUAGAUCAUUUAUAAAGUUUUCUACACUUCUCAAAAAAAAAAAUAUUUCUAACCUUGGCUGUUGGACAGUCUGUGAGCCUGUGAGCCGGCAAGCCUGUUGUUUCUUGUGUUUAGUGCAAUGUUAGUGAGAAUCCAGUGUCUGAGUUAUUAAUGCCAAUAAAGAAUUUGAGAAUUACUGCAUCCGCUGCUGUCACUCCAGGUCAGAACUCUGCUGUUGUCUGUUGGAUGGAAGGAAGCUCCAGAGCUCUUGCGGUCGCACUAGUGUGGAAUUCUCGGGUGUCAAGG
B4: ENSMUSG00000058297.242|Spock2 (ssRNA)
RNA: GGGAGUUCUACAGUCCGACGAUCGCUUCGAUAUCCGCAUGCUAAGGGGACCACACUGAGCAGCUAGGCCCUGAUGCCAUGCCUCAGCACGCCCUCAGACCUCCAGGCCGGGUGGAAGGGGCUUUUACCCAGAUGUCCUGUGGGGUUUUGUGUGUCUAUUGCUCCCCACUUCCCCCUCUCAAAGGAAAUUUCCUUGAUAUAUUUGAUGAAGAAUUCCUUACCUGGGCCUCUGAUACCCUUUGGUACGCGUACGUGUGUGUGGCGCGUAUACGUGUGUGUGUGUGUGUGUGUGUGUGUGUGUGUGCUCUUGCGGUCGCACUAGUGUGGAAUUCUCGGGUGUCAAGG
B5: ENSMUSG00000058297.241|Spock2 (ssRNA)
RNA: GGGAGUUCUACAGUCCGACGAUCGCUUCGAUAUCCGCAUGCUAUAUCAGAGGGGACCACACUGAGCAGCUAGGCCCUGAUGCCAUGCCUCAGCACGCCCUCAGACCUCCAGGCCGGGUGGAAGGGGCUUUUACCCAGAUGUCCUGUGGGGUUUUGUGUGUCUAUUGCUCCCCACUUCCCCCUCUCAAAGGAAAUUUCCUUGAUAUAUUUGAUGAAGAAUUCCUUACCUGGGCCUCUGAUACCCUUUGGUACGCGUACGUGUGUGUGGCGCGUAUACGUGUGUGUGUGUGUGUGUGUGUGUGUGCUCUUGCGGUCGCACUAGUGUGGAAUUCUCGGGUGUCAAGG
B6: ENSMUSG00000058297.240|Spock2 (ssRNA)
RNA: GGGAGUUCUACAGUCCGACGAUCGCUUCGAUAUCCGCAUGCUAUGUAUCUAUCAGAGGGGACCACACUGAGCAGCUAGGCCCUGAUGCCAUGCCUCAGCACGCCCUCAGACCUCCAGGCCGGGUGGAAGGGGCUUUUACCCAGAUGUCCUGUGGGGUUUUGUGUGUCUAUUGCUCCCCACUUCCCCCUCUCAAAGGAAAUUUCCUUGAUAUAUUUGAUGAAGAAUUCCUUACCUGGGCCUCUGAUACCCUUUGGUACGCGUACGUGUGUGUGGCGCGUAUACGUGUGUGUGUGUGUGUGUGUGCUCUUGCGGUCGCACUAGUGUGGAAUUCUCGGGUGUCAAGG
B7: ENSMUSG00000058297.239|Spock2 (ssRNA)
RNA: GGGAGUUCUACAGUCCGACGAUCGCUUCGAUAUCCGCAUGCUAGAACGGUGUAUCUAUCAGAGGGGACCACACUGAGCAGCUAGGCCCUGAUGCCAUGCCUCAGCACGCCCUCAGACCUCCAGGCCGGGUGGAAGGGGCUUUUACCCAGAUGUCCUGUGGGGUUUUGUGUGUCUAUUGCUCCCCACUUCCCCCUCUCAAAGGAAAUUUCCUUGAUAUAUUUGAUGAAGAAUUCCUUACCUGGGCCUCUGAUACCCUUUGGUACGCGUACGUGUGUGUGGCGCGUAUACGUGUGUGUGUGUGUGCUCUUGCGGUCGCACUAGUGUGGAAUUCUCGGGUGUCAAGG
B8: ENSMUSG00000058297.242|Spock2|105:111;209:217;228:260 (ssRNA)
RNA: GGGAGUUCUACAGUCCGACGAUCGCUUCGAUAUCCGCAUGCUAAGGGGACCACACUGAGCAGCUAGGCCCUGAUGCCAUGCCUCAGCACGCCCUCAGACCUCCAGGCCGGGUGGAAGGGGCUUUUACCCAGAUGUCCUGUGGGGUUUACACACACUAUUGCUCCCCACUUCCCCCUCUCAAAGGAAAUUUCCUUGAUAUAUUUGAUGAAGAAUUCCUUACCUGGGCCUCUGAUACCCUUUGGUACGCGUACCACACACACGCGCGUAUACCACACACACACACACACACACACACACACACACCUCUUGCGGUCGCACUAGUGUGGAAUUCUCGGGUGUCAAGG
B9: ENSMUSG00000058297.243|Spock2 (ssRNA)
RNA: GGGAGUUCUACAGUCCGACGAUCGCUUCGAUAUCCGCAUGCUACCACACUGAGCAGCUAGGCCCUGAUGCCAUGCCUCAGCACGCCCUCAGACCUCCAGGCCGGGUGGAAGGGGCUUUUACCCAGAUGUCCUGUGGGGUUUUGUGUGUCUAUUGCUCCCCACUUCCCCCUCUCAAAGGAAAUUUCCUUGAUAUAUUUGAUGAAGAAUUCCUUACCUGGGCCUCUGAUACCCUUUGGUACGCGUACGUGUGUGUGGCGCGUAUACGUGUGUGUGUGUGUGUGUGUGUGUGUGUGUGUGUGUGUGCUCUUGCGGUCGCACUAGUGUGGAAUUCUCGGGUGUCAAGG
B10: ENSMUSG00000058297.245|Spock2 (ssRNA)
RNA: GGGAGUUCUACAGUCCGACGAUCGCUUCGAUAUCCGCAUGCUAGCUAGGCCCUGAUGCCAUGCCUCAGCACGCCCUCAGACCUCCAGGCCGGGUGGAAGGGGCUUUUACCCAGAUGUCCUGUGGGGUUUUGUGUGUCUAUUGCUCCCCACUUCCCCCUCUCAAAGGAAAUUUCCUUGAUAUAUUUGAUGAAGAAUUCCUUACCUGGGCCUCUGAUACCCUUUGGUACGCGUACGUGUGUGUGGCGCGUAUACGUGUGUGUGUGUGUGUGUGUGUGUGUGUGUGUGUGUGUGUGUGAGAGAGAGCUCUUGCGGUCGCACUAGUGUGGAAUUCUCGGGUGUCAAGG
B11: ENSMUSG00000058297.246|Spock2 (ssRNA)
RNA: GGGAGUUCUACAGUCCGACGAUCGCUUCGAUAUCCGCAUGCUACCCUGAUGCCAUGCCUCAGCACGCCCUCAGACCUCCAGGCCGGGUGGAAGGGGCUUUUACCCAGAUGUCCUGUGGGGUUUUGUGUGUCUAUUGCUCCCCACUUCCCCCUCUCAAAGGAAAUUUCCUUGAUAUAUUUGAUGAAGAAUUCCUUACCUGGGCCUCUGAUACCCUUUGGUACGCGUACGUGUGUGUGGCGCGUAUACGUGUGUGUGUGUGUGUGUGUGUGUGUGUGUGUGUGUGUGUGUGAGAGAGAGAGAGAGCUCUUGCGGUCGCACUAGUGUGGAAUUCUCGGGUGUCAAGG
B12: ENSMUSG00000058297.244|Spock2 (ssRNA)
RNA: GGGAGUUCUACAGUCCGACGAUCGCUUCGAUAUCCGCAUGCUAUGAGCAGCUAGGCCCUGAUGCCAUGCCUCAGCACGCCCUCAGACCUCCAGGCCGGGUGGAAGGGGCUUUUACCCAGAUGUCCUGUGGGGUUUUGUGUGUCUAUUGCUCCCCACUUCCCCCUCUCAAAGGAAAUUUCCUUGAUAUAUUUGAUGAAGAAUUCCUUACCUGGGCCUCUGAUACCCUUUGGUACGCGUACGUGUGUGUGGCGCGUAUACGUGUGUGUGUGUGUGUGUGUGUGUGUGUGUGUGUGUGUGUGUGAGCUCUUGCGGUCGCACUAGUGUGGAAUUCUCGGGUGUCAAGG

Over roughly 9,900 sequences, “r (bound/input frequency ratio)” has its median near 0.7; the highest 2% begin near 6.5. This is one part of a sample in which the highest values are shown more often than they occur.

In the experiment the target is TDP-43 (Homo sapiens, UniProt Q13148 1-414). As to the kind of experiment: RNA Bind-n-Seq with designed 260-mer pool; 25 mM Tris-HCl, 150 mM KCl, 3 mM MgCl2, BSA (printed 500 mg/mL), 20 units/mL SUPERase IN; pH not stated; 500 nM RNA pool, 1 h, 4 C; TDP-43 5, 50, 500 nM; high values mean tight binding. Conditions: protein: recombinant; tags: SBP (GST cleaved off with PreScission; pGEX-GST-SBP). The essentials: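 For each oligo, R gives binding as its mapped-read-normalized abundance after pulldown divided by its abundance in input. Bead-captured SBP-tagged TDP-43 (5, 50 or 500 nM) was incubated with 500 nM of an in vitro-transcribed 260-nt 3′ UTR oligo pool for 1 h at 4 °C in 25 mM Tris-HCl, 150 mM KCl, 3 mM MgCl2, BSA and SUPERase IN on streptavidin beads. Washed, biotin-eluted RNA was reverse transcribed, PCR-amplified and sequenced.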
TDP-43, sequence (Q13148 whole entry): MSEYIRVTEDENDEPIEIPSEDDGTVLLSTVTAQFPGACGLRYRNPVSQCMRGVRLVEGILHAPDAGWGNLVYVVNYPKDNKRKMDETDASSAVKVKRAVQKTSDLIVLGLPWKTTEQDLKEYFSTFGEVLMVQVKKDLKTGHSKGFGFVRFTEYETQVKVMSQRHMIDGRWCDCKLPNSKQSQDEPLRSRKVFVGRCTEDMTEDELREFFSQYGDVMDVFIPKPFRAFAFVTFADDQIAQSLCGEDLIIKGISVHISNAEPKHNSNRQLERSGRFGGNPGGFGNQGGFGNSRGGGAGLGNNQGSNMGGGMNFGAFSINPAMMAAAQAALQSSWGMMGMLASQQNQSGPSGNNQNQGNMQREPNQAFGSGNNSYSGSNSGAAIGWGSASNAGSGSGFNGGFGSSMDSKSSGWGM
B1: the binding signal was 0.252 R (bound/input frequency ratio).

In the case of B2, the binding signal is 0.253 R (bound/input frequency ratio).

B3: the binding signal was 0.902 R (bound/input frequency ratio).

As for B4, the binding signal was 6.94 R (bound/input frequency ratio).

Regarding B5, the binding signal is 6.46 R (bound/input frequency ratio).

In the case of B6, the binding signal was 5.45 R (bound/input frequency ratio).

Take B7: the binding signal is 3.69 R (bound/input frequency ratio).

As for B8, the binding signal is 4.83 R (bound/input frequency ratio).

Turning to B9, the binding signal was 6.55 R (bound/input frequency ratio).

As for B10, the binding signal is 9.24 R (bound/input frequency ratio).

B11: the binding signal was 2.94 R (bound/input frequency ratio).

Consider B12, for which the binding signal was 3.2 R (bound/input frequency ratio).
